In the supplement of paper PMC4466140:

B1: unnamed (peptide)
chain: QRKSLRRPTLSKPAV
B2: unnamed (peptide)
chain: ISNFVPPNLPMRRFK
B3: unnamed (peptide)
chain: NLKKRPPTAPQRKIS

Biological target: CaNbp2
Assay: SPOT peptide array binding signal intensity (averaged, normalized) (arbitrary units (background-subtracted, floor 0; scale differs between SH3 domains)); higher = stronger binding of the SH3 domain to the peptide
Procedure: (§1)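 GST-tagged SH3 domains from S. cerevisiae (Sc), A. gossypii (Ag), C. albicans (Ca) and S. pombe (Sp) were incubated at 10 ug/ml overnight at 4 C on cellulose SPOT membranes carrying 292 synthetic 15-mer peptides mined from the S. cerevisiae proteome (cysteines replaced by serines). Binding was detected with anti-GST antibody, HRP secondary and chemiluminescence, quantified with Genespotter, and reported as normalized spot intensities averaged over biological replicates.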

Binder | SPOT peptide array binding signal intensity
B1 | 319
B2 | 103
B3 | 764

Biological target: CaRvs167
Assay: as above
Procedure: as §1

Binder | SPOT peptide array binding signal intensity
B1 | 17.5
B2 | 571
B3 | 32

Biological target: CaRvs167-3
Assay: as above
Procedure: as §1

Binder | SPOT peptide array binding signal intensity
B1 | 5.5
B2 | 6.25
B3 | 67.8

Biological target: CaSho1
Assay: as above
Procedure: as §1

Binder | SPOT peptide array binding signal intensity
B1 | 76
B2 | 49.5
B3 | 170

Biological target: CaSla1-D1-D2
Assay: as above
Procedure: as §1

Binder | SPOT peptide array binding signal intensity
B1 | 118
B2 | 1000
B3 | 1470

Biological target: CaSla1-D3
Assay: as above
Procedure: as §1

Binder | SPOT peptide array binding signal intensity
B1 | ≤ 0
B2 | 250
B3 | 6.5

Biological target: ScAbp1
Assay: as above
Procedure: as §1

Binder | SPOT peptide array binding signal intensity
B1 | 52.5
B2 | 44
B3 | 2890

Biological target: ScBbc1
Assay: as above
Procedure: as §1

Binder | SPOT peptide array binding signal intensity
B1 | 45.8
B2 | 130
B3 | 56.8

Biological target: ScBem1-D1
Assay: as above
Procedure: as §1

Binder | SPOT peptide array binding signal intensity
B1 | 53
B2 | 13
B3 | 8

Biological target: ScBzz1-D1
Assay: as above
Procedure: as §1

Binder | SPOT peptide array binding signal intensity
B1 | 32
B2 | 29.5
B3 | 258

Biological target: ScBzz1-D2
Assay: as above
Procedure: as §1

Binder | SPOT peptide array binding signal intensity
B1 | 43
B2 | 63
B3 | 34

Biological target: ScCyk3
Assay: as above
Procedure: as §1

Binder | SPOT peptide array binding signal intensity
B1 | 17
B2 | 5.5
B3 | 13

Biological target: ScFus1
Assay: as above
Procedure: as §1

Binder | SPOT peptide array binding signal intensity
B1 | 151
B2 | 17
B3 | 80

Biological target: ScHof1
Assay: as above
Procedure: as §1

Binder | SPOT peptide array binding signal intensity
B1 | 0.5
B2 | 8.75
B3 | 2.75

Biological target: ScHse1
Assay: as above
Procedure: as §1

Binder | SPOT peptide array binding signal intensity
B1 | 1190
B2 | 122
B3 | 1640

Biological target: ScLsb1
Assay: as above
Procedure: as §1

Binder | SPOT peptide array binding signal intensity
B1 | 4
B2 | 393
B3 | 32.5

Biological target: ScLsb2
Assay: as above
Procedure: as §1

Binder | SPOT peptide array binding signal intensity
B1 | 6
B2 | 372
B3 | 3.5

Biological target: ScLsb3
Assay: as above
Procedure: as §1

Binder | SPOT peptide array binding signal intensity
B1 | 356
B2 | 7910
B3 | 2500

Biological target: ScLsb4
Assay: as above
Procedure: as §1

Binder | SPOT peptide array binding signal intensity
B1 | 10.5
B2 | 2470
B3 | 100

Biological target: ScMyo3
Assay: as above
Procedure: as §1

Binder | SPOT peptide array binding signal intensity
B1 | 0.5
B2 | 17.2
B3 | 9.5

Biological target: ScMyo5
Assay: as above
Procedure: as §1

Binder | SPOT peptide array binding signal intensity
B1 | 1
B2 | 1.5
B3 | 6.5

Biological target: ScNbp2
Assay: as above
Procedure: as §1

Binder | SPOT peptide array binding signal intensity
B1 | 183
B2 | 198
B3 | 578

Biological target: ScPex13
Assay: as above
Procedure: as §1

Binder | SPOT peptide array binding signal intensity
B1 | ≤ 0
B2 | 1760
B3 | 1.75

Biological target: ScRvs167
Assay: as above
Procedure: as §1

Binder | SPOT peptide array binding signal intensity
B1 | 25
B2 | 1610
B3 | 708

Biological target: ScSho1
Assay: as above
Procedure: as §1

Binder | SPOT peptide array binding signal intensity
B1 | 250
B2 | 85.5
B3 | 367

Biological target: ScSla1-D1-D2
Assay: as above
Procedure: as §1

Binder | SPOT peptide array binding signal intensity
B1 | 370
B2 | 367
B3 | 1690

Biological target: ScSla1-D3
Assay: as above
Procedure: as §1

Binder | SPOT peptide array binding signal intensity
B1 | 38.8
B2 | 184
B3 | 8.25

Biological target: SpAbp1-D1
Assay: as above
Procedure: as §1

Binder | SPOT peptide array binding signal intensity
B1 | 101
B2 | 26
B3 | 2030

Biological target: SpBbc1
Assay: as above
Procedure: as §1

Binder | SPOT peptide array binding signal intensity
B1 | 3.5
B2 | 36.5
B3 | 11

Biological target: SpBzz1-D1
Assay: as above
Procedure: as §1

Binder | SPOT peptide array binding signal intensity
B1 | 202
B2 | 748
B3 | 641

Biological target: SpBzz1-D2
Assay: as above
Procedure: as §1

Binder | SPOT peptide array binding signal intensity
B1 | ≤ 0
B2 | 3
B3 | 8.5

Biological target: SpCyk3
Assay: as above
Procedure: as §1

Binder | SPOT peptide array binding signal intensity
B1 | ≤ 0
B2 | 8
B3 | ≤ 0

Biological target: SpHof1
Assay: as above
Procedure: as §1

Binder | SPOT peptide array binding signal intensity
B1 | 38.8
B2 | 51.8
B3 | 192

Biological target: SpHof1-2
Assay: as above
Procedure: as §1

Binder | SPOT peptide array binding signal intensity
B1 | 6.5
B2 | 41
B3 | 12.8

Biological target: SpHof1-3
Assay: as above
Procedure: as §1

Binder | SPOT peptide array binding signal intensity
B1 | 375
B2 | 22
B3 | 77.2

Biological target: SpHse1
Assay: as above
Procedure: as §1

Binder | SPOT peptide array binding signal intensity
B1 | 140
B2 | 86
B3 | 1160

Biological target: SpLsb1
Assay: as above
Procedure: as §1

Binder | SPOT peptide array binding signal intensity
B1 | 8.75
B2 | 236
B3 | 9

Biological target: SpLsb4
Assay: as above
Procedure: as §1

Binder | SPOT peptide array binding signal intensity
B1 | 99
B2 | 6240
B3 | 2350

Biological target: SpMyo1
Assay: as above
Procedure: as §1

Binder | SPOT peptide array binding signal intensity
B1 | 7.75
B2 | 31.2
B3 | 10.2

Biological target: SpNbp2
Assay: as above
Procedure: as §1

Binder | SPOT peptide array binding signal intensity
B1 | 63.5
B2 | 13
B3 | 303

Biological target: SpPex13
Assay: as above
Procedure: as §1

Binder | SPOT peptide array binding signal intensity
B1 | 10
B2 | 57.5
B3 | 6

Biological target: SpRvs167
Assay: as above
Procedure: as §1

Binder | SPOT peptide array binding signal intensity
B1 | 14.5
B2 | 1440
B3 | 539

Biological target: SpSla1-D1-D2
Assay: as above
Procedure: as §1

Binder | SPOT peptide array binding signal intensity
B1 | ≤ 0
B2 | 69
B3 | 13

Biological target: SpSla1-D3
Assay: as above
Procedure: as §1

Binder | SPOT peptide array binding signal intensity
B1 | 1
B2 | 32
B3 | 6

Biological target: AgAbp1
Assay: as above
Procedure: as §1

Binder | SPOT peptide array binding signal intensity
B2 | 31.5
B3 | 2190

Biological target: AgBbc1
Assay: as above
Procedure: as §1

Binder | SPOT peptide array binding signal intensity
B2 | 182
B3 | 265

Biological target: AgBem1-D1
Assay: as above
Procedure: as §1

Binder | SPOT peptide array binding signal intensity
B2 | 124
B3 | 28.5

Biological target: AgBzz1-D1
Assay: as above
Procedure: as §1

Binder | SPOT peptide array binding signal intensity
B2 | 90
B3 | 277

Biological target: AgBzz1-D2
Assay: as above
Procedure: as §1

Binder | SPOT peptide array binding signal intensity
B2 | 70.5
B3 | 199

Biological target: AgCyk3
Assay: as above
Procedure: as §1

Binder | SPOT peptide array binding signal intensity
B2 | 1
B3 | ≤ 0

Biological target: AgFus1
Assay: as above
Procedure: as §1

Binder | SPOT peptide array binding signal intensity
B2 | 23
B3 | 110

Biological target: AgHof1
Assay: as above
Procedure: as §1

Binder | SPOT peptide array binding signal intensity
B2 | 186
B3 | 60

Biological target: AgHse1
Assay: as above
Procedure: as §1

Binder | SPOT peptide array binding signal intensity
B2 | 49
B3 | 1520

Biological target: AgLsb1
Assay: as above
Procedure: as §1

Binder | SPOT peptide array binding signal intensity
B2 | 136
B3 | 2.25

Biological target: AgLsb4
Assay: as above
Procedure: as §1

Binder | SPOT peptide array binding signal intensity
B2 | 3890
B3 | 109

Biological target: AgMyo5
Assay: as above
Procedure: as §1

Binder | SPOT peptide array binding signal intensity
B2 | ≤ 0
B3 | ≤ 0

Biological target: AgNbp2
Assay: as above
Procedure: as §1

Binder | SPOT peptide array binding signal intensity
B2 | 64
B3 | 245

Biological target: AgRvs167
Assay: as above
Procedure: as §1

Binder | SPOT peptide array binding signal intensity
B2 | 256
B3 | 13.5

Biological target: AgSho1
Assay: as above
Procedure: as §1

Binder | SPOT peptide array binding signal intensity
B2 | 20.5
B3 | 33.5

Biological target: AgSla1-D1-D2
Assay: as above
Procedure: as §1

Binder | SPOT peptide array binding signal intensity
B2 | 2.5
B3 | 370

Biological target: AgSla1-D3
Assay: as above
Procedure: as §1

Binder | SPOT peptide array binding signal intensity
B2 | 3
B3 | 28.2

Biological target: CaAbp1-D1
Assay: as above
Procedure: as §1

Binder | SPOT peptide array binding signal intensity
B2 | 40
B3 | 5270

Biological target: CaAbp1-D2
Assay: as above
Procedure: as §1

Binder | SPOT peptide array binding signal intensity
B2 | 9
B3 | 6470

Biological target: CaBbc1
Assay: as above
Procedure: as §1

Binder | SPOT peptide array binding signal intensity
B2 | 902
B3 | 646

Biological target: CaBem1-D1
Assay: as above
Procedure: as §1

Binder | SPOT peptide array binding signal intensity
B2 | 21
B3 | 48.5

Biological target: CaBzz1-D1
Assay: as above
Procedure: as §1

Binder | SPOT peptide array binding signal intensity
B2 | 370
B3 | 727

Biological target: CaBzz1-D2
Assay: as above
Procedure: as §1

Binder | SPOT peptide array binding signal intensity
B2 | 297
B3 | 2010

Biological target: CaCyk3
Assay: as above
Procedure: as §1

Binder | SPOT peptide array binding signal intensity
B2 | 47
B3 | 3

Biological target: CaFus1
Assay: as above
Procedure: as §1

Binder | SPOT peptide array binding signal intensity
B2 | 152
B3 | 254

Biological target: CaHof1
Assay: as above
Procedure: as §1

Binder | SPOT peptide array binding signal intensity
B2 | 5
B3 | 1

Biological target: CaHse1
Assay: as above
Procedure: as §1

Binder | SPOT peptide array binding signal intensity
B2 | 72
B3 | 34.5

Biological target: CaLsb1
Assay: as above
Procedure: as §1

Binder | SPOT peptide array binding signal intensity
B2 | 10.2
B3 | ≤ 0

Biological target: CaLsb4
Assay: as above
Procedure: as §1

Binder | SPOT peptide array binding signal intensity
B2 | 5880
B3 | 942

Biological target: CaMyo5
Assay: as above
Procedure: as §1

Binder | SPOT peptide array binding signal intensity
B2 | 28.5
B3 | 4.5
